Reference: PubChem BioAssay AID463173 (ICCB-Longwood Screening Facility, Harvard Medical School, 2010)
Hit rate of the full screen: of about 52,000 compounds, about 4,300 (8.3%) were called active. Shown is part of a subset that was picked to be rich in actives. Unmarked numbers belong to inactive results. No stated cut-off is given here; in the data, active means survival mostly below about 52% (no sharp cut-off); inactive means mostly above about 56%.

What follows are compounds tested on DeltatarO mutant (assay: S. aureus survival, RN4220 and DeltatarO strains – OD600, teichoic acid synthesis inhibitors, primary screen (AID 463173)). Details: S. aureus RN4220 wild type/DeltatarO growth, OD600, 18 h, active compounds read low, screened at 18.75 µg/mL (by protocol).
`COc1cc(CNCCSc2nnnn2C)ccc1OCc1ccc(F)cc1` gave a survival of 122%. `CCc1ccc(CNC(=O)c2ccc(-n3c(C)cc4c3CCC(C)C4)cc2)cc1` (centres undefined) showed a survival of 123%. For `COc1cccc(OCc2nc3ccccc3n2CCOc2ccccc2C)c1`, the survival was 38% (active). Compound `CCC(=O)N(c1nnc(-c2cc(OC)c(OC)c(OC)c2)s1)C1CCCC1` has a survival of 65%. `COc1cc(Cl)c(C)cc1Nc1c2c(nc3ccccc13)CCC2` showed a survival of 70%. With `Cc1nn(CC(=O)Nc2ccccc2C(F)(F)F)c(=O)c2cccn12` the survival was 93%. For `O=S(=O)(c1cccc(Cl)c1)c1nnn2c1nc(NC1CCCCCC1)c1sccc12`, the survival was 106%. `CCCCN(C)C(=O)C1CCC(Cn2c(=O)[nH]c3ccsc3c2=O)CC1` (centres undefined) was tested, and the survival was 0% (active). With `CCOC(=O)c1sc(=S)n(C)c1C` the survival was 88%. Work on `COc1ccc(C(=O)N2CC(=O)Nc3ccc(F)cc3C2c2ccc(F)cc2)c(OC)c1` (centres undefined) yielded a survival of 58%. Work on `CCCCOC(=O)c1ccc(NC(=O)c2sc3nc(C)cc(C)c3c2N)cc1` yielded a survival of 65%. In the case of `Cc1cc(C(=O)O)c(CN2CCCC2)o1`, the survival is reported as 74% (active). `Cc1nc2c(c(C)nn2-c2ccccc2)c(C)c1CCC(=O)NCCc1ccccc1` was tested, and the survival was 58%. For `COc1ccccc1CNC(=O)CCCCn1c(=O)c2ccccc2n(Cc2ccccc2F)c1=O`, the survival was 93%. `Cc1cccc(N(C)S(=O)(=O)c2nnc(NC(=O)C3CCCCC3)s2)c1` gave a survival of 72%. `COc1ccc(C2(CNC(=O)C(=O)Nc3cccc(C(F)(F)F)c3)CCCC2)cc1OC` gave a survival of 102%. With `O=C(Cn1cnc2scc(-c3ccccc3)c2c1=O)NCc1ccco1` the survival was 60%. `COc1ccc(C(=O)Nc2ccc(-c3nnc4n3CCCCC4)cc2)cc1OC` showed a survival of 57%. For `CCCn1c(CCC(=O)Nc2ccc(OCC)cc2)nc2cccnc21`, the survival was 93%. Compound `Cc1ccc(Cl)cc1NCc1nnc2n1CCCCC2` has a survival of 101%. `COc1ccc(-c2[nH]c(-c3ccc(F)cc3)nc2SCC(=O)Nc2ccc(OC)c(OC)c2)cc1` showed a survival of 53%. Compound `COc1ccc2cc(C#N)c(N3CCCN(C(=O)/C=C/C(=O)O)CC3)nc2c1` has a survival of 105%. `CC(C)OC(=O)CSc1n[nH]c(-c2cccnc2)n1` showed a survival of 108%. Compound `Cc1ccc(N(Cc2cccs2)C(=O)c2ccc(OC(C)C)cc2)cc1` has a survival of 95%. `CCOC(=O)c1c(NC(=O)CSc2nc(-c3ccc(OC)cc3)cc(C(F)(F)F)n2)sc(C)c1C` gave a survival of 68%. `Cc1cc(C)cc(N(CC(=O)NCc2ccco2)C(=O)c2snc(C(N)=O)c2N)c1` gave a survival of 93%. `COc1cccc(C(c2sc3nc(-c4ccco4)nn3c2O)N2CCCC2)c1` (centres undefined) showed a survival of 71%. `COc1cc(S(=O)(=O)N2CCCCC2C)c(OC)cc1Cl` (centres undefined) showed a survival of 114%. Compound `COc1ccc(NC(=O)c2oc3ccccc3c2NC(=O)Cc2coc3cc(C)ccc23)cc1` has a survival of 70%. Compound `Cc1sc2nc(CN3CCN(C(=O)c4ccco4)CC3)n(C(=O)c3ccco3)c(=O)c2c1C` has a survival of 86%. Work on `CCc1ccccc1NC(=O)C1CCC(CNS(=O)(=O)c2ccc3c(c2)CC(C)N3C(C)=O)CC1` (centres undefined) yielded a survival of 91%. `CCN1CCN(CCCNC(=O)c2cc3c(=O)n(C)c4ccccc4c3s2)CC1` showed a survival of 79%. `COc1ccc(CNC(=O)CCCn2nc(C)c3sc4ccccc4c3c2=O)cc1OC` was tested, and the survival was 87%. Compound `Cc1cn2c(=O)cc(COC(=O)c3ccc(NC(=O)c4ccc(F)cc4)cc3)nc2s1` has a survival of 96%. With `Cc1ccc2c(c1)c(=O)c1ccccc1n2CCCC(=O)Nc1ccc(F)cc1F` the survival was 49% (active). With `COc1cccc(Cn2c(Oc3cc(C)cc(C)c3)nc3c2c(=O)n(C)c(=O)n3C)c1` the survival was 31% (active). `CCc1nn2c(-c3ccccc3OC)ccnc2c1-c1ccc(F)cc1` was tested, and the survival was 2% (active). For `O=c1nc2sc3ccccc3n2c(=O)n1-c1ccc(Cl)c(Cl)c1`, the survival was 22% (active). For `Cc1ccc(NC(=O)CSc2nc3ccc(Br)cc3[nH]2)c(C)c1`, the survival was 42% (active). `CCCOc1ccc(Oc2nc(NCC(C)C)nc(N3CCOCC3)n2)nn1` showed a survival of 74%. `CC(=O)c1ccc(S(=O)(=O)Nc2cccc(-c3ccc(N4CCCC4)nn3)c2)cc1` showed a survival of 89%. For `Cn1c(=O)oc2cc(S(=O)(=O)N3CCCC(C(=O)N4CCN(c5ccc(F)cc5)CC4)C3)ccc21` (centres undefined), the survival was 92%. Work on `COc1cc(CN2CCc3nc(Nc4ccc5c(c4)OCCO5)ncc3C2)cc(OC)c1OC` yielded a survival of 91%. `COc1ccc(C(=O)Nc2nnc(S(=O)(=O)N3CCCc4ccccc43)s2)cc1` showed a survival of 49%. Work on `CC1CN(C(=O)CCC(=O)NCc2cccc(Cl)c2)c2ccccc2S1` (centres undefined) yielded a survival of 100%. In the case of `COc1cccc(N2CCN(C(=O)c3ccc4nc(N5CCC(C)CC5)sc4c3)CC2)c1`, the survival is reported as 62%. With `O=C(Nc1ccc(C(F)(F)F)cc1)C(Cc1ccccc1)n1cccc1` (centres undefined) the survival was -4% (active). For `Cc1ccc(OCCCCn2c(CCNC(=O)C(C)(C)C)nc3ccccc32)cc1`, the survival was 42% (active). `O=C(COc1ccc(F)cc1)Nc1ccc2nc(SCC(=O)N3CCCC3)sc2c1` showed a survival of 91%.
